Records with an inconclusive call do not appear. Activity calls are given as the source filed them. The call rests on the fitted dose curve; in most records, active means well fitted curve in the direction sought with a large enough effect; inconclusive means small, poorly fitted or top-dose-only effect, or another doubt; inactive means no such curve, though single readings can be large; an effect the other way counts as inactive or inconclusive.
Columns and labels:
[1] = test system: Zika virus NS2B-NS3 protease (linked construct); test: Primary screen NINDS Rhodamine qHTS for Zika virus inhibitors (AID 1347160); further: nearly all actives have a fitted effect of over 55% in size; on activity change, negative = inhibition: on the % scale 0 is the no-effect control and ±100 the full control effect
Procedure, shortened: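 Single-chain NS2B-NS3 protease, 25 nM, pH 8.0; compounds preincubated 15 min. Activity: Rhodamine110 release from 1.5 microM substrate over 15 min, room temperature, data fitted to 4-parameter Hill.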

[2] = Primary qHTS for inhibitors of nuclear receptor binding SET domain protein 2 (NSD2) in an isogenic RCH-ACV NSD2 p.E1099K mutant (9B) (AID 1645876); further: nearly all actives have a fitted effect of over 70% in size; further: potency means the concentration at half of the fitted maximal effect
[3] = Primary qHTS for inhibitors of nuclear receptor binding SET domain protein 2 (NSD2) in an RCH-ACV wild type WT cells (2C) (AID 1645877); further: nearly all actives have a fitted effect of over 70% in size; further: potency means the concentration at half of the fitted maximal effect
[4] = biological target: Glutathione peroxidase 1 (Homo sapiens) (UniProt P07203); test: Primary qHTS Assay for Inhibitors of Recombinant Selenoprotein Glutathione Peroxidase 1 (GPX1) (AID 1845191); further: nearly all actives have a fitted effect of over 65% in size; on activity, negative = inhibition: on the % scale 0 is the no-effect control and ±100 the full control effect
Procedure, shortened: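 GR-coupled readout: NADPH consumption tracked by fluorescence, ex 340/em 450 nm, at t=0 and after 15 min at RT. Final mix 10 nM GPX1, 1 mM GSH, 0.5 mM CHP, 0.5 mM NADPH, 100 nM GR, 0.01% BSA, following 30 min enzyme–compound preincubation.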

[5] = biological target: Phospholipid hydroperoxide glutathione peroxidase GPX4 (Homo sapiens) (UniProt P36969); test: Primary qHTS Assay for Inhibitors of Recombinant Selenoprotein Glutathione Peroxidase 4 (GPX4) (AID 1845192); further: on the % scale 0 is the no-effect control and ±100 the full control effect; nearly all actives have a fitted effect of over 65% in size
Procedure, shortened: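 Steps: GPX4 plus compound, 30 min RT; add GR/GSH/NADPH master mix; start with cumene hydroperoxide; read 340/450 nm fluorescence at 0 and 15 min. Finals were 200 nM GPX4, 1 mM GSH, 0.5 mM CHP, 0.5 mM NADPH, 100 nM GR.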

[6] = biological target: Luciferin 4-monooxygenase (Photinus pyralis) (UniProt P08659); test: Primary firefly luciferase (FLuc) qHTS assay for identification of artifact compounds. (AID 1845220); conditions: outcome: dose series up to 54.1 µM unless noted; further: nearly all actives have a fitted effect of over 60% in size;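 on activity change, negative = inhibition: plate controls were DMSO vehicle for no effect and no enzyme for full effect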
Procedure, shortened: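 Titrated compounds were incubated 15 min at RT, protected from light, with luciferin and ATP at 10 uM; reaction started with 10 nM FLuc, luminescence imaged at 5 min, and concentration-response fitted by Hill equation.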

[7] = Primary fluorescence-based thiol-reactive (MSTI) qHTS assay for identification of artifact compounds. (AID 1845221); further: nearly all actives have a fitted effect of over 65% in size; further: potency means the concentration at half of the fitted maximal effect;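 on activity change, negative = thiol reactive: thiol-reactive compounds lower the probe fluorescence signal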
Procedure, shortened: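 One-hour, room-temperature, dark incubation of compound with 4 uM MSTI in PBS (pH 7.4, 2% DMSO) precedes a fluorescence read at 525 nm excitation, 598 nm emission; Hill-equation fitting yields concentration-response values.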

[8] = test system: Nanoluciferase (engineered Oplophorus gracilirostris luciferase); test: Primary Nanoluciferase (NLuc) qHTS assay for identification of artifact compounds. (AID 1845222);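 further: NLuc secreted into diluted conditioned medium of S16 cells; 0% = DMSO and -100% = no enzyme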
Procedure, shortened: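 qHTS format, against NLuc in S16 cell-conditioned medium. Nano-Glo substrate 1:100 was added after 15 min at room temperature. Luminescence was taken after a further 5 min.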

[9] = test system: CRL-7250; test: Cytotoxic Profiling of Annotated Libraries Using Quantitative High-Throughput Screening (AID 1296008); conditions: Five cell lines viability, CellTiter-Glo ATP luminescence, 48-72 h; max response: active compounds read low; further: nearly all actives have a fitted effect of over 60% in size; further: potency means the concentration at half of the fitted maximal effect; on max response: on the % scale 0 is the no-effect control and ±100 the full control effect
Procedure, shortened: (§1)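 Cells exposed to compounds for 48 or 72 hr at 37 degrees Celsius. Viability read as ATP-coupled luminescence with CellTiter-Glo after 10 min at room temperature.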

[10] = test system: HEK293; test: as above; conditions: Five cell lines viability, CellTiter-Glo ATP luminescence, 48-72 h; max response: active compounds read low
Procedure, shortened: as §1

[11] = test system: HaCat; test: as above; conditions: Five cell lines viability, CellTiter-Glo ATP luminescence, 48-72 h; max response: active compounds read low
Procedure, shortened: as §1

[12] = test system: NIH3T3; test: as above; conditions: Five cell lines viability, CellTiter-Glo ATP luminescence, 48-72 h; max response: active compounds read low
Procedure, shortened: as §1

[13] = test system: C33A; test: Primary qHTS to identify gynecologic anti-cancer compounds using libraries of approved drugs and bioactive compounds (AID 1345084); conditions: Gynecologic cancer cell panel viability, ATPlite luminescence, 48 h; series mostly up to 57.5 µM; further: nearly all actives have a fitted effect of over 55% in size; further: potency means the concentration at half of the fitted maximal effect
Procedure, shortened: (§2)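 In this quantitative HTS, cell killing is estimated from loss of ATP-dependent luciferase light. Cells see five compound concentrations over a 48 h exposure.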

[14] = test system: CASKI; test: as above; conditions: Gynecologic cancer cell panel viability, ATPlite luminescence, 48 h; series mostly up to 57.5 µM
Procedure, shortened: as §2

[15] = test system: Es-2; test: as above; conditions: Gynecologic cancer cell panel viability, ATPlite luminescence, 48 h; series mostly up to 57.5 µM
Procedure, shortened: as §2

[16] = test system: Hek293T; test: as above; conditions: Gynecologic cancer cell panel viability, ATPlite luminescence, 48 h, control line for the selectivity index; series mostly up to 57.5 µM
Procedure, shortened: as §2

[17] = test system: OV90; test: as above; conditions: Gynecologic cancer cell panel viability, ATPlite luminescence, 48 h; series mostly up to 57.5 µM
Procedure, shortened: as §2

[18] = test system: Tov-21-G; test: as above; conditions: Gynecologic cancer cell panel viability, ATPlite luminescence, 48 h; series mostly up to 57.5 µM
Procedure, shortened: as §2

[19] = test system: Tov112D; test: as above; conditions: Gynecologic cancer cell panel viability, ATPlite luminescence, 48 h; series mostly up to 57.5 µM
Procedure, shortened: as §2

[20] = test system: PA-1; test: as above; conditions: Gynecologic cancer cell panel viability, ATPlite luminescence, 48 h; series mostly up to 57.5 µM
Procedure, shortened: as §2

Chain of Glutathione peroxidase 1 (Homo sapiens) (P07203 whole entry, looked up): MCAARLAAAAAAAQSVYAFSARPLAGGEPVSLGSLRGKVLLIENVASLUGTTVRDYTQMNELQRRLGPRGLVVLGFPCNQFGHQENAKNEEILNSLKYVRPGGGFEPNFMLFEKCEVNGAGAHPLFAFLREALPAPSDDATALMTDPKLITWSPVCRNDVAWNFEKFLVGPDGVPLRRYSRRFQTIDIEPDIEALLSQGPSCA
Chain of Phospholipid hydroperoxide glutathione peroxidase GPX4 (Homo sapiens) (P36969 whole entry, looked up): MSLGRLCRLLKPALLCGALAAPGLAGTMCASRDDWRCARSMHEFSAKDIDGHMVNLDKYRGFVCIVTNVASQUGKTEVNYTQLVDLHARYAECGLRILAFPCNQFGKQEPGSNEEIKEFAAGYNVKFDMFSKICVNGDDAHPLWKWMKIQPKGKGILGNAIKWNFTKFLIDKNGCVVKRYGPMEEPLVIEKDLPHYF

C[C@H]1O[C@@H](O[C@H]2CC[C@]3(C=O)C4CC[C@]5(C)[C@@H](C6=CC(=O)OC6)CC[C@]5(O)[C@@H]4CC[C@]3(O)C2)C[C@@H](O)[C@@H]1O (stereo not given in full)
active: Potency [2] 0.0317 µM | Potency [3] 0.0317 µM | Potency [9] 0.0224 µM | Potency [10] 0.0252 µM | Potency [11] 0.502 µM | Potency [13] 0.0891 µM | Potency [14] 0.355 µM | Potency [15] 0.141 µM | Potency [16] 0.141 µM | Potency [17] 0.316 µM | Potency [18] 0.126 µM | Potency [19] 0.0251 µM
inactive: Potency [1] | Potency [4] | Potency [5] | outcome [6] | Potency [7] | Potency [8] | max response [12] -1.6%

CC[C@@H]1C[C@H]2CC[C@H](O2)[C@H](C)C(=O)O[C@@H](C)C[C@@H]2CC[C@@H](O2)[C@@H](C)C(=O)O[C@H](CC)C[C@H]2CC[C@H](O2)[C@H](C)C(=O)O[C@@H](C)C[C@@H]2CC[C@@H](O2)[C@@H](C)C(=O)O1
inactive: Potency [1] | Potency [4] | Potency [5] | outcome [6] inactive [at 25.7 µM] | Potency [8]
active: Potency [2] 0.0192 µM | Potency [3] 0.0216 µM | Potency [9] 0.385 µM | Potency [10] 0.0544 µM | Potency [11] 1.53 µM | Potency [12] 0.0862 µM | Potency [13] 0.316 µM | Potency [14] 0.447 µM | Potency [15] 0.708 µM | Potency [16] 0.631 µM | Potency [17] 0.398 µM | Potency [20] 0.355 µM | Potency [18] 0.794 µM | Potency [19] 0.562 µM

C[C@H]1O[C@@H](O[C@H]2CC[C@]3(CO)C4CC[C@]5(C)[C@@H](C6=CC(=O)OC6)CC[C@]5(O)[C@@H]4CC[C@H]3C2)[C@H](O)[C@H](O)[C@@H]1O[C@@H]1O[C@H](CO)[C@@H](O)[C@H](O)[C@H]1O (stereo not given in full)
active: Potency [2] 0.608 µM | Potency [3] 1.08 µM | Potency [7] 3.16 µM | Potency [9] 1.22 µM | Potency [10] 1.53 µM | Potency [11] 5.44 µM | Potency [13] 1.12 µM | Potency [14] 6.31 µM | Potency [15] 3.55 µM | Potency [16] 3.16 µM | Potency [20] 3.16 µM | Potency [18] 2.82 µM | Potency [19] 1.12 µM
inactive: Potency [4] | Potency [5] | outcome [6] | Potency [8] | max response [12] -2.67%

COc1ccc2c3c([nH]c2c1)C(C=C(C)C)N1C(=O)C2CCCN2C(=O)C1C3 (stereo not given)
inactive: Potency [1] | Potency [4] | outcome [6] | Potency [8] | max response [9] -26.7% | max response [10] -10.4% | max response [11] -17.6% | max response [12] -20.2% | Potency [13] | Potency [14] | Potency [15] | Potency [16] | Potency [17] | Potency [20] | Potency [18] | Potency [19]

COC1CC(O[C@H]2CC[C@]3(C)C4CC[C@]5(C)[C@@H](C6=CC(=O)OC6)[C@@H](OC(C)=O)C[C@]5(O)C4CC[C@@H]3C2)OC(C)C1O[C@@H]1O[C@H](CO)[C@@H](O)[C@H](O)[C@H]1O (stereo not given in full)
inactive: Potency [4] | Potency [5] | outcome [6] | Potency [8] | max response [12] 4.46%
active: Potency [2] 0.383 µM | Potency [3] 0.483 µM | Potency [7] 6.3 µM | Potency [9] 0.385 µM | Potency [10] 0.485 µM | Potency [11] 1.72 µM | Potency [13] 0.631 µM | Potency [14] 3.16 µM | Potency [15] 0.794 µM | Potency [16] 1.41 µM | Potency [17] 3.16 µM | Potency [20] 1.12 µM | Potency [18] 0.562 µM | Potency [19] 0.355 µM

Cc1c(Cl)c(OCC(=O)N2CCN(C)CC2)nc2sc(C(=O)NC3CC3)c(N)c12
inactive: Potency [1] | Potency [2] | Potency [3] | Potency [4] | Potency [5] | outcome [6] | Potency [7] | Potency [8] | max response [9] -0.463% | max response [10] -7.33% | max response [11] -0.624% | max response [12] 0.637% | Potency [13] | Potency [14] | Potency [15] | Potency [16] | Potency [17] | Potency [20] | Potency [18] | Potency [19]

CC[C@H](C)[C@H](NC(=O)[C@H]1CCCCN1C)C(=O)N(COC(=O)CC(C)C)[C@H](C[C@@H](OC(C)=O)c1nc(C(=O)N[C@@H](Cc2ccc(O)cc2)C[C@H](C)C(=O)O)cs1)C(C)C
active: Potency [2] 0.0011 µM | Potency [3] 0.0003 µM | Potency [9] 0.0047 µM | Potency [10] 0.0004 µM | Potency [12] 0.0012 µM | Potency [15] 0.0083 µM | Potency [18] 0.0052 µM | Potency [19] 0.0041 µM
inactive: outcome [1] inactive [at 1.3 µM] | activity, negative = inhibition [4] -5.19% [at 1.09 µM] | activity change, negative = inhibition [5] -13.5% [at 1.09 µM] | activity change, negative = inhibition [6] -4.53% [at 1.03 µM] | activity change, negative = thiol reactive [7] 28.3% [at 1.02 µM] | activity, negative = inhibition [8] 2.85% [at 1.03 µM] | max response [11] -10.6%

COC1CC(O[C@H]2CC[C@]3(C)C4CC[C@]5(C)[C@@H](C6=CC(=O)OC6)[C@@H](OC(C)=O)C[C@]5(O)C4CC[C@@H]3C2)OC(C)C1O (stereo not given in full)
inactive: Potency [1] | Potency [4] | Potency [5] | outcome [6] | Potency [7] | Potency [8] | max response [12] -14.3%
active: Potency [2] 0.224 µM | Potency [3] 0.448 µM | Potency [9] 0.317 µM | Potency [10] 0.502 µM | Potency [11] 0.796 µM | Potency [13] 0.891 µM | Potency [15] 0.891 µM | Potency [16] 1 µM | Potency [17] 3.16 µM | Potency [20] 0.891 µM | Potency [18] 0.708 µM | Potency [19] 0.251 µM

CC[C@H]1C[C@@H]2CC[C@@H](O2)[C@@H](C)C(=O)O[C@H](CC)C[C@H]2CC[C@H](O2)[C@H](C)C(=O)O[C@@H](C)C[C@@H]2CC[C@@H](O2)[C@@H](C)C(=O)O[C@H](CC)C[C@H]2CC[C@H](O2)[C@H](C)C(=O)O1
inactive: Potency [1] | Potency [4] | Potency [5] | outcome [6] | Potency [8]
active: Potency [2] 0.0108 µM | Potency [3] 0.0136 µM | Potency [9] 0.385 µM | Potency [10] 0.0217 µM | Potency [11] 0.0685 µM | Potency [12] 0.0385 µM | Potency [13] 0.224 µM | Potency [14] 0.447 µM | Potency [15] 0.501 µM | Potency [16] 0.355 µM | Potency [17] 0.0891 µM | Potency [20] 0.178 µM

CO[C@@H]1C[C@H](O[C@H]2CC[C@@]3(C)C(CCC4C3CC[C@]3(C)[C@@H](C5=CC(=O)OC5)[C@@H](OC(C)=O)CC43O)C2)O[C@H](C)[C@@H]1O[C@H]1O[C@H](CO[C@@H]2O[C@H](CO)[C@@H](O)[C@H](O)[C@H]2O)[C@@H](O)[C@H](O)[C@H]1O (stereo not given in full)
inactive: Potency [1] | Potency [4] | Potency [5] | activity change, negative = inhibition [6] -3.37% [at 11.6 µM] | activity change, negative = thiol reactive [7] 43.8% [at 11.5 µM] | activity, negative = inhibition [8] 1.29% [at 11.6 µM] | max response [12] -8.42%
active: Potency [2] 0.346 µM | Potency [3] 0.774 µM | Potency [9] 0.491 µM | Potency [10] 0.873 µM | Potency [11] 1.55 µM | Potency [13] 0.631 µM | Potency [15] 1.26 µM | Potency [16] 2 µM | Potency [20] 2 µM | Potency [18] 0.794 µM | Potency [19] 0.316 µM

— PubChem BioAssay (NCATS)
